The supplement of paper PMC13380429

System: Vero E6 infected with SARS-CoV-2
Assay: inhibition of SARS-CoV-2 cytopathic effect; higher = more antiviral protection, active = above 15
Details: 48 h

Measured: inhibition of SARS-CoV-2 cytopathic effect

CCOC(=O)[C@H](CCc1ccccc1)N[C@@H](C)C(=O)N1Cc2cc(OC)c(OC)cc2C[C@H]1C(=O)O [moexipril]
inactive: 1 nM -1.91% | 8.33 nM 1.34% | 100 nM -0.63% | 833.33 nM -0.22% | 10000 nM 0.1%

Cc1nc(Nc2ncc(C(=O)Nc3c(C)cccc3Cl)s2)cc(N2CCN(CCO)CC2)n1 [dasatinib]
inactive: 1 nM 1.14% | 8.33 nM -1.86% | 100 nM -4.77% | 833.33 nM -12.6% | 10000 nM -11.6%

COc1ccc(-n2nc(CCC(=O)N(C)O)cc2-c2ccc(Cl)cc2)cc1 [tepoxalin]
inactive: 1 nM 0.7% | 8.33 nM -1.58% | 100 nM 0.1% | 833.33 nM 1.81% | 10000 nM -0.4%

COc1cc2c(cc1O)CC[C@@H]1[C@@H]2CC[C@]2(C)[C@@H](O)CC[C@@H]12 [2-methoxyestradiol]
inactive: 1 nM -3.17% | 8.33 nM 0.66% | 100 nM -1.13% | 833.33 nM -1.83% | 10000 nM -4.59%

CC1=C(C)C(=O)C(C(CCCCCC(=O)O)c2ccccc2)=C(C)C1=O (stereo not given) [seratrodast]
inactive: 1 nM -0.6% | 8.33 nM -1.68% | 100 nM 1.92% | 833.33 nM 2.24% | 10000 nM 1.24%

O=C(Nc1ccccc1F)N[C@H]1N=C(c2ccccc2)c2ccccc2NC1=O
inactive: 1 nM 0.66% | 8.33 nM 0.41% | 100 nM -0.15% | 833.33 nM -1.67% | 10000 nM -0.49%

Cc1cccc(-c2[nH]c(C(C)(C)C)nc2-c2ccc3nccnc3c2)n1
inactive: 1 nM 3.48% | 8.33 nM -0.18% | 100 nM 0.8% | 833.33 nM 0.91% | 10000 nM 1.69%

COc1ccc([C@@H]2CC(=O)c3c(O)cc(O)cc3O2)cc1O [hesperetin]
inactive: 1 nM 1.09% | 8.33 nM 3.18% | 100 nM 4.54% | 833.33 nM 0.97% | 10000 nM 0.11%

O=C1C=CC(=O)C2=C1C1c3ccccc3C2c2ccccc21
inactive: 1 nM 1.05% | 8.33 nM 0.78% | 100 nM -0.03% | 833.33 nM 2.43% | 10000 nM 5.57%

Cc1ccccc1/N=N/c1ccc(NC(=O)c2ccnn2C)c(C)c1
inactive: 1 nM -1.46% | 8.33 nM 0.89% | 100 nM 1.16% | 833.33 nM 2.03% | 10000 nM 0.48%

COc1cc(OC)cc(N(CCNC(C)C)c2ccc3ncc(-c4cnn(C)c4)nc3c2)c1 [erdafitinib]
inactive: 1 nM 1.71% | 8.33 nM -0.38% | 100 nM 0.68% | 833.33 nM -1.43% | 10000 nM 11.7%

N=C(N)NCCCC[C@@H]1NC(=O)CCSSC[C@@H](C(N)=O)NC(=O)[C@@H]2CCCN2C(=O)[C@H](Cc2c[nH]c3ccccc23)NC(=O)[C@H](CC(=O)O)NC(=O)CNC1=O [eptifibatide]
inactive: 1 nM -0.98% | 8.33 nM 8.08% | 100 nM 3.25% | 833.33 nM 2.75% | 10000 nM -2.38%

c1ccc(C(O[C@@H]2CCCN(CCc3ccc4c(c3)OCO4)C2)c2ccccc2)cc1 [zamifenacin]
inactive: 1 nM 0.36% | 8.33 nM 3.7% | 100 nM 0.93% | 833.33 nM -1.42% | 10000 nM -1.64%

CC(C)C(=O)OC[C@@]1(N=[N+]=[N-])O[C@@H](n2ccc(N)nc2=O)[C@H](OC(=O)C(C)C)[C@@H]1OC(=O)C(C)C [balapiravir]
inactive: 1 nM 2.39% | 8.33 nM 1.09% | 100 nM 0.61% | 833.33 nM -0.11% | 10000 nM 0.76%

CCN1CCN(c2cc(-c3ccc(F)cc3)c3c(n2)CCCCCC3)CC1 [blonanserin]
inactive: 1 nM 3.34% | 8.33 nM 2.25% | 100 nM -2.9% | 833.33 nM -0.44% | 10000 nM -3.59%

CC(=O)Oc1cccc(C(=O)O)c1OC(C)=O [dipyrocetyl]
inactive: 1 nM -0.44% | 8.33 nM -1.4% | 100 nM 2.59% | 833.33 nM -0.15% | 10000 nM 5.25%

CC(C)(C)OC(=O)N[C@H]1CCCCC/C=C\[C@@H]2C[C@@]2(C(=O)NS(=O)(=O)C2CC2)NC(=O)[C@@H]2C[C@@H](OC(=O)N3Cc4cccc(F)c4C3)CN2C1=O [danoprevir]
inactive: 1 nM 1.7% | 8.33 nM 1.4% | 100 nM 1.06% | 833.33 nM 0.24% | 10000 nM -1.76%
